# An excerpt weighted towards active compounds, which were near 2.4% of everything screened.
# D2 PAM-1 = human D2 receptor positive allosteric modulation | potentiation, % (test concentration not listed) | P14416 | AID 624464 | DiscoveRx D2 beta-arrestin cells, luminescence, 90 min; 100% = 57 uM dopamine signal | hit rate 0.23% among 360,000; in the data active = potentiation above about 50%; inconclusive = mostly about 30% to 49%
# Target sequence (P14416 whole entry, looked up): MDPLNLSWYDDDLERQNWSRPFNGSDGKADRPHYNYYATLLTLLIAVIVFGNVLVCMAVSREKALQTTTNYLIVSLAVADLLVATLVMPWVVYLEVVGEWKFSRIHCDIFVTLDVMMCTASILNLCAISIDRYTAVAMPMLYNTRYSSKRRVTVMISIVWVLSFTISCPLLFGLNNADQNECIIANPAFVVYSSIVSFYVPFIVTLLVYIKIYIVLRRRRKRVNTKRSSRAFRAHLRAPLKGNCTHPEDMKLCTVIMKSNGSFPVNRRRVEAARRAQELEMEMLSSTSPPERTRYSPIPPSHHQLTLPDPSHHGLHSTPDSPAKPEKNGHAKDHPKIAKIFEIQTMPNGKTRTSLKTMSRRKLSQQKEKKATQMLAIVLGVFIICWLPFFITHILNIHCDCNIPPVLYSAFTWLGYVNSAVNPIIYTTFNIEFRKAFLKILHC
#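 PathHunter D2 cells, attached overnight at 37 deg C, received compound in DMSO plus dopamine at EC20 (50 nM final) for 90 min at 37 deg C. Beta-arrestin recruitment was read as luminescence after 1 h with detection reagent at ambient temperature.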
# D2 antagonist = antagonizes the human D2 dopamine receptor; hit rate 2% among 340,000; HEK293 TREx D2 cells, calcium flux, dopamine EC80; inhibition, % at 10 µM; AID 485344; P14416; in the data active = inhibition above about 30%; inactive = below that, where a call was filed; also: 0% is about no effect
#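 In this primary screen, negative modulation is detected by tracking calcium flux after an EC80 dopamine challenge in inducible HEK293 T-REx D2 cells preexposed to test compound for 180 s.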
# D2 PAM-2 = positively modulates the human D2 dopamine receptor allosterically; P14416; HEK293 T-REx D2, calcium flux, EC20 dopamine potentiation; potentiation, % at 10 µM; hit rate 0.34% among 340,000;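 active = potentiation over 3 SD above the plate norm, cut at about 30% in these data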; also: 0% is about no effect
#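 Tetracycline-induced Hek293 Trex D2 cells, force-coupled to calcium, loaded with no-wash calcium dye. Compound added with 180 s kinetic read for agonism, then EC20 dopamine and a further 180 s read for potentiation.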
# D2 ag-1 = agonists of human D2 dopamine receptor; P14416; HEK293 T-REx D2 cells, calcium flux agonist mode; activation, % at 2 µM; hit rate 0.53% among 340,000; AID 485358;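 active = activation over 3 SD above normal in the single-dose calcium agonist read, cut at about 30% in these data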; also: 0% is about no effect
#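 Tetracycline-induced HEK293 Trex cells with D2 receptor force-coupled to calcium signaling, plated overnight at 30 C and loaded with no-wash calcium dye. Calcium flux read kinetically for 180 s after compound addition; responses flag agonists.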
# D2 ag-2 = human D2 receptor agonism in beta-arrestin assay. P14416. DiscoveRx PathHunter D2 beta-arrestin, luminescence, 90 min; 100% = 57 uM dopamine signal. activation, % (test concentration not listed). hit rate 0.084% among 360,000. AID 624465; in the data active = activation above about 40%; inconclusive = between about 15% and that limit
#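 DiscoveRx PathHunter D2 beta-arrestin cells (2,100/well) attached overnight, then compound-stimulated 90 min at 37 C in HBSS/10 mM HEPES/0.1% Tween-20 buffer; beta-galactosidase complementation read by luminescence after 1 h at ambient temperature. Dopamine 57 uM final (EC100) as control.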
# An asterisk follows results filed as active; ? = inconclusive; . = no result given.
SMILES,D2 PAM-1,D2 antagonist,D2 PAM-2,D2 ag-1,D2 ag-2
COc1cc2c(cc1NC(=O)CSc1nnc(Cc3cccs3)n1C)oc1ccccc12,-18,14,-1,0,-2
COC(=O)COc1ccc2c(=O)c(Oc3ccccc3)c(C)oc2c1,-10,-10,37*,0,-2
COc1cc2c(cc1OC)CN(C(=O)c1ccc3nc[nH]c3c1)CC2,2,3,-1,1,0
Cc1ccc(C(=O)NCCc2nnc3ccc(SCC(=O)Nc4c(C)cc(C)cc4C)nn23)cc1,-16,-6,-1,0,-8
CCOc1ccc(-c2cnc(NCc3cccc(Cl)c3)n2C)cc1,.,.,-6,.,.
CN(c1ccccc1)S(=O)(=O)c1cccc(C(=O)NCc2ccccc2CN2CCCC2)c1,-33,39*,-31,0,-2
CN(C)CCNC(=O)C(=O)c1c(-c2ccccc2)cc2ccccn12,-16,10,5,0,-1
COc1ccc(NC(=S)N(CCCN2CCCC(C)C2)Cc2cccs2)cc1 (stereo unspecified),-23,49*,.,0,-3
Cc1ccc(/C=N/N2CCN(Cc3ccc(C)cc3)CC2)cc1,-13,55*,-20,0,1
C=CCSc1nc(C)c(CC=C)c(=O)[nH]1,-4,-11,35*,1,-2
O=C1CC(C(=O)O)(c2ccccc2)c2cccc(F)c21 (stereo unspecified),-8,-26,-6,1,-1
O=C(CN1CCN(c2ccccn2)CC1)NCCc1ccccc1,-4,-7,-6,5,5
CCOC(=O)c1ccc(NC(=S)N(CCCN2CCCC2)Cc2cccs2)cc1,-25,9,-16,4,-5
CCc1ccc2oc(C(=O)N(Cc3ccc(N(C)C)cc3)Cc3ccco3)c(C)c2c1,.,.,-2,1,.
Cc1ccc(NC(=O)C2CCN(S(=O)(=O)c3ccc4c(c3)NC(=O)CO4)CC2)cc1,-10,32*,-19,7,-3
C=CCN1C(=O)N/C(=C/c2ccc(C)o2)C1=O,-21,-3,-15,39*,-11
O=C(CN1CCc2[nH]c3ccccc3c2C1)N1CCCCC1,-29,23,-12,1,-2
CCOc1ccccc1OCCNC1CCCC1,-17,62*,-51,1,-3
Cc1ccc(CN(Cc2cccn2-c2nnc(N3CCCC3=O)s2)C(=O)Nc2ccccc2C(F)(F)F)cc1,.,.,-7,.,.
Cc1nc2sccn2c(=O)c1CCN1CCC(=C(c2ccc(F)cc2)c2ccc(F)cc2)CC1,-37,78*,-30,-1,-2
COc1ccc(C(=O)C2CCN(C(=O)c3ccco3)CC2)cc1,0,-13,5,0,-3
O=C(CCCN=C1NS(=O)(=O)c2ccccc21)Nc1ccc(Cl)cc1,-14,6,-16,0,-2
COc1ccc(NC(c2ccccc2)c2ccncc2)cc1 (stereo unspecified),-1,41*,2,0,5
Cc1ccc2[nH]c3nc(N/N=C/c4cccc(O)c4)nnc3c2c1,-2,37*,-11,0,-1
CCOc1ccc(N2CC(C(=O)N3CCCc4ccccc43)CC2=O)cc1 (stereo unspecified),2,56*,.,-3,0
SMILES,D2 PAM-1,D2 antagonist,D2 PAM-2,D2 ag-1,D2 ag-2
CN1CCN(C2(CNC(=O)c3ccc([N+](=O)[O-])cc3)CCCCC2)CC1,.,.,11,-2,.
Cc1ccccc1OCC(=O)Nc1ccccc1-c1ccccc1NC(=O)COc1ccccc1C,-20,-1,-3,0,-4
C[C@H](CO)N1C[C@H](C)[C@H](CN(C)C(=O)c2cc(-c3ccccc3)on2)OCc2cnnn2CCCC1=O,-2,.,.,.,-13
NC(=O)c1ccc(C(=O)c2ccc([N+](=O)[O-])cc2)cc1,62*,-1,-9,0,5
CN(C(=S)NC(=O)Cc1ccccc1)c1ccccc1,-7,2,-2,0,-2
CSc1ccc(CCNS(=O)(=O)c2cc(-c3cc(C)no3)ccc2C)cc1,.,.,9,0,.
CCCCn1c(N)c(N(CC(C)C)C(=O)C2CC(=O)N(c3ccc4c(c3)OCCO4)C2)c(=O)[nH]c1=O (stereo unspecified),-6,39*,-4,0,-7
CCOc1ccc(NC(=O)CN(c2ccc(OC)c(OC)c2)S(=O)(=O)c2ccc(C)cc2)cc1,-5,55*,4,1,-6
CC(C)c1ccc(NC(=O)CSc2n[nH]c(=O)n2-c2cccnc2)cc1,-3,31*,5,0,2
S=C(c1c[nH]c2ccc(Br)cc12)N1CCOCC1,-4,38*,-2,3,0
C/C(=N\NC(=O)c1ccc(Br)cc1)C1C(=O)c2ccccc2C1=O,-14,-2,-4,3,-2
CC(=O)N1c2ccccc2C(=O)C1N1CCN(c2ccccc2F)CC1 (stereo unspecified),.,.,3,.,.
Cc1ccccc1OCC(=O)OCc1cc(=O)n2nc(C3CC3)sc2n1,.,.,-12,0,.

# Compound activity from PubChem.
